Test results published in PubChem BioAssay AID1159580 (chemical genetic matrix, 2015).
Hit rate of the full screen: of about 5,500 compounds, about 2,000 (36%) were called active. Another 18% or so got no clear call; they are omitted. Cut-off read from the data, not from the text of the source: active = normalized growth mostly below about 0.91 (no sharp cut-off); inconclusive = no clear call, values can overlap the other calls; inactive = mostly above about 0.92. The list shows a part of the results.

Test: chemical genetic growth profiling, strain panel (AID 1159580);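 note: tested at 20 µM; growth read once vehicle control cultures reached saturation at 30 °C; 1 = growth at the plate median or of vehicle wells; lower values mean less growth of the strain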
Details: growth OD

Measured: normalized growth

CCOC(N)=O
inactive: S. cerevisiae deletion strains, locus YJR075W, strain HOC1, active compounds read low 1.01 | S. cerevisiae deletion strains, locus YKL009W, strain mrt4, active compounds read low 1.02 | S. cerevisiae deletion strains, locus YKL068W, active compounds read low 1.01 | S. cerevisiae deletion strains, locus YKL085W, strain MDH1 (second series), active compounds read low 1 | S. cerevisiae deletion strains, locus YKL085W, strain MDH1, active compounds read low 1 | S. cerevisiae deletion strains, locus YKL160W, strain elf1, active compounds read low 0.994 | S. cerevisiae deletion strains, locus YKL190W, strain CNB1, active compounds read low 1 | S. cerevisiae deletion strains, locus YKR001C, strain vps1, active compounds read low 1.01 | S. cerevisiae deletion strains, locus YKR026C, strain gcn3, active compounds read low 0.992 | S. cerevisiae deletion strains, locus YKR091W, strain srl3, active compounds read low 0.992 | S. cerevisiae deletion strains, locus YLL001W, strain dnm1, active compounds read low 1.01 | S. cerevisiae deletion strains, locus YLL026W, active compounds read low 0.998 | S. cerevisiae deletion strains, locus YLL041C, strain sdh2, active compounds read low 0.995 | S. cerevisiae deletion strains, locus YLR027C, strain aat2, active compounds read low 0.996 | S. cerevisiae deletion strains, locus YLR039C, strain RIC1, active compounds read low 1.01 | S. cerevisiae deletion strains, locus YLR058C, strain SHM2, active compounds read low 1 | S. cerevisiae deletion strains, locus YLR102C, strain apc9, active compounds read low 1.02 | S. cerevisiae deletion strains, locus YLR113W, strain HOG1, active compounds read low 0.989 | S. cerevisiae deletion strains, locus YLR221C, strain rsa3, active compounds read low 0.992 | S. cerevisiae deletion strains, locus YLR258W, strain gsy2, active compounds read low 0.99 | S. cerevisiae deletion strains, locus YLR262C, strain YPT6 (second series), active compounds read low 0.998 | S. cerevisiae deletion strains, locus YLR262C, strain YPT6, active compounds read low 0.977 | S. cerevisiae deletion strains, locus YLR268W, strain sec22, active compounds read low 1 | S. cerevisiae deletion strains, locus YLR320W, strain mms22, active compounds read low 0.988 | S. cerevisiae deletion strains, locus YLR330W, strain CHS5, active compounds read low 1.01 | S. cerevisiae deletion strains, locus YLR342W, strain FKS1 (second series), active compounds read low 1.04 | S. cerevisiae deletion strains, locus YLR342W, strain FKS1, active compounds read low 0.987 | S. cerevisiae deletion strains, locus YLR357W, strain rsc2, active compounds read low 0.97 | S. cerevisiae deletion strains, locus YLR370C, strain arc18, active compounds read low 0.995 | S. cerevisiae deletion strains, locus YLR371W, strain rom2, active compounds read low 1.02 | S. cerevisiae deletion strains, locus YLR384C, strain iki3, active compounds read low 0.999 | S. cerevisiae deletion strains, locus YLR418C, strain cdc73, active compounds read low 0.996 | S. cerevisiae deletion strains, locus YML016C, strain PPZ1, active compounds read low 0.997 | S. cerevisiae deletion strains, locus YML032C, strain rad52, active compounds read low 1.02 | S. cerevisiae deletion strains, locus YML120C, strain ndi1, active compounds read low 1.02 | S. cerevisiae deletion strains, locus YML124C, strain tub3, active compounds read low 0.995 | S. cerevisiae deletion strains, locus YMR058W, strain fet3, active compounds read low 1 | S. cerevisiae deletion strains, locus YMR078C, strain ctf18, active compounds read low 1.01 | S. cerevisiae deletion strains, locus YMR125W, strain sto1, active compounds read low 0.986 | S. cerevisiae deletion strains, locus YMR129W, active compounds read low 1 | S. cerevisiae deletion strains, locus YMR205C, strain PFK2, active compounds read low 0.982 | S. cerevisiae deletion strains, locus YMR223W, strain ubp8, active compounds read low 1.02 | S. cerevisiae deletion strains, locus YMR231W, strain pep5, active compounds read low 0.995 | S. cerevisiae deletion strains, locus YMR263W, strain SAP30, active compounds read low 0.998 | S. cerevisiae deletion strains, locus YMR307W, strain GAS1, active compounds read low 1.02 | S. cerevisiae deletion strains, locus YNL067W, strain RPL9B, active compounds read low 0.999 | S. cerevisiae deletion strains, locus YNL071W, strain lat1, active compounds read low 1.01 | S. cerevisiae deletion strains, locus YNL128W, strain TEP1, active compounds read low 1.01 | S. cerevisiae deletion strains, locus YNL153C, strain GIM3, active compounds read low 0.995 | S. cerevisiae deletion strains, locus YNL183C, strain NPR1, active compounds read low 0.925 | S. cerevisiae deletion strains, locus YNL209W, strain ssb2, active compounds read low 1 | S. cerevisiae deletion strains, locus YNL233W, strain BNI4, active compounds read low 1 | S. cerevisiae deletion strains, locus YNL248C, strain rpa49, active compounds read low 1 | S. cerevisiae deletion strains, locus YNL250W, strain rad50, active compounds read low 1.02 | S. cerevisiae deletion strains, locus YNL271C, strain bni1, active compounds read low 1.02 | S. cerevisiae deletion strains, locus YNL298W, strain CLA4, active compounds read low 1.02 | S. cerevisiae deletion strains, locus YNL307C, strain MCK1, active compounds read low 1.01 | S. cerevisiae deletion strains, locus YNL322C, strain KRE1 (second series), active compounds read low 0.994 | S. cerevisiae deletion strains, locus YNL322C, strain KRE1, active compounds read low 1 | S. cerevisiae deletion strains, locus YNR049C, strain mso1, active compounds read low 1.01 | S. cerevisiae deletion strains, locus YNR052C, strain pop2, active compounds read low 1.01 | S. cerevisiae deletion strains, locus YOL006C, strain TOP1, active compounds read low 1 | S. cerevisiae deletion strains, locus YOL012C, strain htz1 1.41 | S. cerevisiae deletion strains, locus YOL147C, strain pex11, active compounds read low 1.01 | S. cerevisiae deletion strains, locus YOR001W, strain rrp6, active compounds read low 0.994 | S. cerevisiae deletion strains, locus YOR061W, strain CKA2, active compounds read low 1 | S. cerevisiae deletion strains, locus YOR069W, strain VPS5, active compounds read low 1 | S. cerevisiae deletion strains, locus YOR070C, strain gyp1, active compounds read low 0.991 | S. cerevisiae deletion strains, locus YOR080W, strain dia2, active compounds read low 0.994 | S. cerevisiae deletion strains, locus YOR083W, strain WHI5, active compounds read low 1 | S. cerevisiae deletion strains, locus YOR106W, strain vam3, active compounds read low 0.998 | S. cerevisiae deletion strains, locus YOR136W, strain idh2, active compounds read low 1.01 | S. cerevisiae deletion strains, locus YOR144C, strain elg1, active compounds read low 1.01 | S. cerevisiae deletion strains, locus YOR184W, strain ser1, active compounds read low 1.01 | S. cerevisiae deletion strains, locus YOR231W, strain MKK1, active compounds read low 1 | S. cerevisiae deletion strains, locus YOR265W, strain rbl2, active compounds read low 0.986 | S. cerevisiae deletion strains, locus YOR270C, strain vph1, active compounds read low 1 | S. cerevisiae deletion strains, locus YOR290C, strain snf2, active compounds read low 0.997 | S. cerevisiae deletion strains, locus YOR316C, strain cot1, active compounds read low 1.02 | S. cerevisiae deletion strains, locus YPL051W, strain arl3, active compounds read low 1 | S. cerevisiae deletion strains, locus YPL055C, strain LGE1, active compounds read low 0.976 | S. cerevisiae deletion strains, locus YPL078C, strain atp4, active compounds read low 0.989 | S. cerevisiae deletion strains, locus YPL106C, strain sse1, active compounds read low 0.969 | S. cerevisiae deletion strains, locus YPL240C, strain hsp82, active compounds read low 0.995 | S. cerevisiae deletion strains, locus YPL241C, strain CIN2, active compounds read low 0.992 | S. cerevisiae deletion strains, locus YPL256C, strain CLN2, active compounds read low 0.987 | S. cerevisiae deletion strains, locus YPR119W, strain clb2, active compounds read low 1.01 | S. cerevisiae deletion strains, locus YPR141C, strain kar3, active compounds read low 1.01 | S. cerevisiae deletion strains, locus YPR163C, strain tif3, active compounds read low 1.01 | S. cerevisiae deletion strains, locus YPR167C, strain met16, active compounds read low 1.01 | S. cerevisiae deletion strains, strain wtn01, active compounds read low 1 | S. cerevisiae strains, strain wild type, active compounds read low 1.01
